± gives the standard deviation of the averaged measurements.

The test system of the assay is MDA-MB-231. As to the kind of experiment: kynurenine production, fold change vs DMSO IFNg/TNF control; higher = more kynurenine produced (less inhibition). Particulars: pre-treatment time: 18 h then 24 h IFNg/TNF. The procedure, abridged:
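In 96-well plates, MDA-MB-231 cells (7 × 10^4/well) were given 24 h to settle, pre-treated for 18 h with each natural product in 0.1% DMSO, and stimulated for 24 h with IFNγ (1 U/ml) and TNF (6.25 ng/ml) at 37°C. Supernatants were processed with trichloroacetic acid and p-dimethylaminobenzaldehyde and read at 492 nm against 0–100 μM standards. In the first screening round, kynurenine production, as fold change over same-plate cytokine-stimulated vehicle wells, was averaged over duplicate plates.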
With `CC1CCC(C(C)C)C(O)C1` [(1R,2S,5R)-(-)-menthol] (compound dose: 10 uM), the kynurenine production turned out to be 0.806 ± 0.069.
As for `C=C1C(=O)[C@@]23[C@H](O)C[C@@H]4C(C)(C)C(=O)CC[C@@]4(C)[C@@H]2CC[C@@H]1[C@H]3O` [Glaucocalyxin A] (compound dose: 10 uM), the kynurenine production turned out to be 0.109 ± 0.029.
For `C[C@@H]1C(=O)O[C@H]2C[C@@]34[C@H]5C[C@@H](C(C)(C)C)[C@]36[C@@H](OC(=O)[C@@H]6O)O[C@@]4(C(=O)O5)[C@]21O` [Ginkgolide A] (compound dose: 10 uM), the kynurenine production amounted to 1.2 ± 0.084.
With `C=C(C)[C@@H]1CC[C@@H](C)[C@@H]2CCC(C)=C[C@@H]21` [Amorpha-4,11-diene] (compound dose: 10 uM) the figure was 0.961 ± 0.19; with `C[C@]1(OC(=O)/C=C/c2ccccc2)C[C@@H](O)[C@]2(O)C=CO[C@@H](O[C@@H]3O[C@H](CO)[C@@H](O)[C@H](O)[C@H]3O)[C@@H]21` [Harpagoside] (compound dose: 10 uM), 0.91 ± 0.17; with `CC(C)(O)CCC(=O)[C@](C)(O)C1[C@H](O)C[C@@]2(C)[C@@H]3CC=C4[C@@H](C[C@H](O)[C@@H](O)C4(C)C)[C@]3(C)C(=O)C[C@]12C` (stereo partly specified) [Cucurbitacin IIb] (compound dose: 10 uM), 0.826 ± 0.27.
Under `CC(C)C1=C[C@H]2[C@@H](CC[C@]2(C)O)[C@](C)(O)CC1` [Alismoxide] (compound dose: 10 uM) stands 0.714 ± 0.17.
Under `C[C@@H]1O[C@@H](O[C@H]2[C@H](OC(=O)[C@]34CCC(C)(C)C[C@H]3C3=CC[C@@H]5[C@@]6(C)C[C@H](O)[C@H](O[C@@H]7O[C@H](CO)[C@@H](O)[C@H](O)[C@H]7O)[C@@](C)(CO)[C@@H]6CC[C@@]5(C)[C@]3(C)C[C@H]4O)OC[C@H](O)[C@@H]2O)[C@H](O)[C@H](O)[C@H]1O[C@@H]1OC[C@@H](O)[C@H](O[C@@H]2OC[C@](O)(CO)[C@H]2O)[C@H]1O` [Polygalacin D] (compound dose: 10 uM) stands 0.382 ± 0.056; under `CC(C)=CCC[C@@](C)(O)[C@H]1CC[C@]2(C)[C@@H]1[C@H](O)C[C@@H]1[C@@]3(C)CC[C@H](O)C(C)(C)[C@@H]3CC[C@]12C` [(20R)-Protopanaxadiol] (compound dose: 10 uM), 0.793 ± 0.14; under `COC(=O)C1=CO[C@@H](O[C@@H]2O[C@H](CO)[C@@H](O)[C@H](O)[C@H]2O)[C@@H]2C(CO)=C[C@H](O)[C@H]12` [Methyl deacetylasperulosidate] (compound dose: 10 uM), 1.15 ± 0.1.
For `CC(CCC(OC1OC(CO)C(O)C(O)C1OC1OC(CO)C(O)C(O)C1O)C(C)(C)O)C1CCC2(C)C3CC=C4C(CCC(OC5OC(CO)C(O)C(O)C5O)C4(C)C)C3(C)C(O)CC12C` (stereo unspecified) [Mogroside III-E] (compound dose: 10 uM), the kynurenine production was 0.996 ± 0.3.
Under `C=C1CC[C@@H]2[C@](C)(CO)[C@H](O)CC[C@@]2(C)[C@@H]1/C=C/C1=CCOC1=O` [14-Deoxy-11,12-didehydroandrographolide] (compound dose: 10 uM) stands 0.921 ± 0.095; under `CC1(C)[C@@H](O[C@H]2O[C@H](C(=O)O)[C@@H](O)[C@H](O)[C@H]2O[C@@H]2O[C@H](C(=O)O)[C@@H](O)[C@H](O)[C@H]2O)CC[C@]2(C)[C@H]3C(=O)C=C4[C@@H]5C[C@@](C)(C(=O)O)CC[C@]5(C)CC[C@@]4(C)[C@]3(C)CC[C@@H]12` [Dipotassium glycyrrhizinate] (compound dose: 10 uM), 0.808 ± 0.21; under `CC(C)=CCC[C@](C)(O)[C@@H]1CC=C(C)CC1` [alpha-Bisabolol] (compound dose: 10 uM), 0.79 ± 0.15.
On to `CC(C)=CCC[C@](C)(O[C@@H]1O[C@H](CO)[C@@H](O)[C@H](O)[C@H]1O)[C@H]1CC[C@]2(C)[C@@H]1[C@H](O)C[C@@H]1[C@@]3(C)CC[C@H](O[C@@H]4O[C@H](CO)[C@@H](O)[C@H](O)[C@H]4O[C@@H]4O[C@H](CO)[C@@H](O)[C@H](O)[C@H]4O)C(C)(C)[C@@H]3CC[C@]12C` [Ginsenoside Rd] (compound dose: 10 uM), for which the kynurenine production came out at 0.778 ± 0.17.
As for `C=C1C(=O)O[C@@H]2/C=C(\C)[C@@H](OC(C)=O)C/C=C(\COC(C)=O)C[C@@H](OC(=O)/C(C)=C/CO)[C@@H]12` [Eupalinolide B] (compound dose: 10 uM), the kynurenine production was 0.26 ± 0.0058.

The record behind these values is the supplement of paper PMC13094657.
